Compound activity: PubChem BioAssay, National Center for Advancing Translational Sciences (NCATS)
Hits are enriched below; roughly 19% of the tested compounds scored in any of these assays.
DT40 TDP1 CPT: growth inhibition of DT40 Tdp1-/-;hTDP1 cells with camptothecin (screen for TDP1 inhibitors); chicken DT40 Tdp1-/-;hTDP1 cells + 20 nM CPT, ATP luminescence, 48 h; Potency, µM (top dose mostly 46.2 µM), hits mostly inhibitors; 420,000 tested, 12% active; also: nearly all actives have a fitted effect of over 55% in size
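Chicken DT40 Tdp1-/- cells complemented with human TDP1, 400 cells/well, exposed to compounds plus 20 nM camptothecin for at least 48 h at 37 C; viability read as ATP content by CellTiter-Glo luminescence.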
HT1080-NT tox: kills 2HG-producing HT-1080-NT fibrosarcoma cells; HT-1080-NT fibrosarcoma viability, CellTiter-Glo ATP luminescence, 48 h; Potency, µM (top dose mostly 46.1 µM), hits mostly cytotoxic; 360,000 tested, 1.6% active;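 also: NT is the 2HG producing partner of a matched IDH1 knockdown line; nearly all actives have a fitted effect of over 55% in size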
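Fibrosarcoma NT cells, 750 per well in 5% FBS RPMI, were exposed to compound for 48 hours. Viability: CellTiter-Glo luminescence.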
IL1B secr inh: inflammasome signaling inhibition, IL-1 beta readout | THP-1 LPS/ATP IL-1B secretion, AlphaLISA, 16 h; hits give low values | activity change, % at 57.5 µM | 360,000 tested, 4.7% active | AID 743279; in the data active = activity change below about -50%; inconclusive = mostly about -30% to -49%
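Secreted IL-1B measured by AlphaLISA bead assay after 16 h compound exposure of THP-1 cells; compounds (final up to 57.5 uM) added 1 h before LPS (250 ng/mL) and ATP (1.25 mM) stimulation; lower signal means less secretion.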
HT1080 IDH1KD tx: kills HT-1080 cells with IDH1 knockdown; HT-1080 IDH1 knockdown viability, ATP luminescence, 48 h; Potency, µM (titrated, usually from 46.1 µM), most hits filed as cytotoxic; 360,000 tested, 2% active; AID 686971
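Luminescent ATP read-out (CellTiter-Glo, 10 min at room temperature) after 48 h compound exposure at 37 °C gave viability of IDH1-knockdown HT-1080 cells. Activity was normalised to DMSO and cell-free wells, then fitted as concentration-response curves.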
DT40 TDP1 no CPT: qHTS for Inhibitors of human tyrosyl-DNA phosphodiesterase 1 (TDP1): qHTS in cells in absence of CPT; AID 686978, 2013; Potency, µM (doses to about 46.2 µM), usual class: inhibitors; DT40 Tdp1-/- hTDP1 cells, no CPT, ATP luminescence, 48 h; 420,000 tested, 15% active; also: nearly all actives have a fitted effect of over 55% in size
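Luminescent ATP content (CellTiter-Glo) served as the growth readout. Knockout chicken DT40 cells expressing human TDP1 were exposed to compounds without camptothecin for a minimum 48 hr at 37 °C.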
ELG1 repair inh: inhibitors of ELG1-dependent DNA repair in HEK293T cells; HEK293T ELG1-luciferase reporter, luminescence, 16 h; DNA damage induced by 5-fluorouridine; Potency, µM (series often up to 46.1 µM), actives largely listed as inhibitors; 330,000 tested, 2.3% active; AID 504467; also: nearly all actives have a fitted effect of over 55% in size
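Step one: seed 2,000 cells per well. Step two: pin-transfer compound or DMSO alongside 5-fluorouridine. Step three: incubate 16 hr, 37 °C, 5% CO2. Step four: add ONE-Glo, wait 30 min, read luminescence.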
A number is an active result; 0 = inactive; ? = inconclusive; - = not tested or not shown; [ ] = remark or other dose. Unless noted, calls follow the shape of the dose curve; as a rule, active = well fitted curve in the direction sought with a large enough effect; inconclusive = small, poorly fitted or top-dose-only effect, or another doubt; inactive = no such curve, though single readings can be large; an effect the other way counts as inactive or inconclusive.

SMILES | DT40 TDP1 CPT | HT1080-NT tox | IL1B secr inh | HT1080 IDH1KD tx | DT40 TDP1 no CPT | ELG1 repair inh
O=S(=O)(Nc1cccc(F)c1)c1ccc(S(=O)(=O)N2CCOCC2)cc1 | 0 | 0 | 0 | 0 | ? | -
CCCCCCCCCCOC(=O)Cn1c(COc2cccc(C)c2)[n+](C)c2ccccc21 | 7.3µM | ? | -97 | ? | 4.6µM | 0
COc1ccccc1-n1cnc2cc(NCc3cccs3)ccc21 | 0.73µM | 3.7µM | 0 | 2.1µM | 0.92µM | ?
Cc1ccc2ncc3c(-c4ccccc4)nn(CC(=O)NC4CCCCC4)c3c2c1 | 0 | - | - | - | 0 | -
O=C(CC[C@H]1O[C@@H](n2cnc3c(NC(=O)c4ccccc4)ncnc32)[C@H](O)[C@@H]1O)NCCCN1CCCC1=O | 0 | 0 | 0 | 0 | 0 | -
CC(=O)c1ccc(N2CCN(C(=O)c3ccco3)CC2)c(F)c1 | ? | 0 | 0 | 0 | ? | ?
C[C@H](CO)N1C[C@H](C)[C@@H](CN(C)Cc2ccc(C(=O)O)cc2)Oc2c(NS(=O)(=O)c3ccccc3)cccc2C1=O | 0 | 0 | 0 | 0 | 0 | ?
O=C(CSc1nnc2ccc(-c3ccccc3)nn12)NCC1CCCO1 (stereo not given) | 0 | 0 | ? | 0 | 0 | 0
CC1CCCC(NC(=O)COC(=O)/C=C/c2ccco2)C1C (stereo not given) | ? | 0[9.24 µM] | 0 | 0 | 0 | ?
Cc1cccc(C(=O)Nc2cccc(OCc3cc(=O)n4ccccc4n3)c2)c1 | 0 | - | - | - | 0 | -
COc1cc(C(=O)OCC(=O)Nc2ccc(SC(F)F)cc2)cc(OC)c1OC | ? | 0 | 0 | 0 | ? | ?
COc1ccc(NS(=O)(=O)c2cc3c4c(c2)CCN4C(=O)CC3)c(OC)c1 | 0 | 0 | 0 | 0 | 0 | 0
COc1ccc(/C=C2\SC(=O)N(CCNC(=O)CCS(=O)(=O)c3ccc(C)cc3)C2=O)cc1 | 13µM | 0 | 0 | 0 | 21µM | ?
C=CCN1C(=O)C(CC(C)C)NC1=S (stereo not given) | 0 | - | - | - | 0 | -
CC(C)CCN(CC(=O)NCc1ccc(F)cc1)S(=O)(=O)c1ccccc1F | 23.1µM | 0 | -79.6 | 0 | ? | 0
Cc1ccccc1-c1nc(CN2CCC(C(=O)O)CC2)c(C)o1 | 0 | 0 | 0 | 0 | 0 | 0
CCC1(c2ccccc2)NC(=O)N(CC(=O)Nc2cc(S(=O)(=O)N3CCCCC3)ccc2N(C)C)C1=O (stereo not given) | ? | 0 | 0 | 0 | 21µM | 0
CCCCc1ccc(S(=O)(=O)NCCCN2CCCC2=O)cc1 | ? | 0 | 0 | 0 | 13µM | 0
CC(=O)N1CCCc2cc(S(=O)(=O)N3CCCC(C(=O)NC(C)C)C3)ccc21 (stereo not given) | 0 | - | - | - | ? | -
COc1ccccc1-c1nccc(Nc2ccc(F)cc2)n1 | 23µM | - | - | - | ? | -
COc1ccc(NC(=O)N2CCN(C(=O)C(Cc3ccc(F)cc3)NC(C)=O)CC2)cc1 (stereo not given) | 0 | 0 | 0 | 0 | 0 | ?
O=C(Oc1c(-c2ccccc2)c(=O)n2c3c(cccc13)CC2)c1ccc(Cl)cc1 | 0 | 0 | 0 | 0 | 21µM | ?
CCCCCCCCN1C(=O)[C@H](CC(=O)NCCC(C)C)C[C@@]2(C(=O)OCC)CCCC=C12 | 13µM | ? | ? | ? | 12µM | -
O=C(c1ccc(Oc2ccc([N+](=O)[O-])cc2)cc1)N1CCCCCC1 | ? | 0 | -78 | ? | ? | ?
COc1cccc(/C=N/n2c(-c3cc(C)[nH]n3)n[nH]c2=S)c1O | 0 | 0 | 0 | 0 | 0 | 0
SMILES | DT40 TDP1 CPT | HT1080-NT tox | IL1B secr inh | HT1080 IDH1KD tx | DT40 TDP1 no CPT | ELG1 repair inh
OC(c1ccc(F)cc1)c1nc(-c2ccc(Cl)cc2)cs1 (stereo not given) | ? | ? | 0 | ? | ? | -
COc1ccccc1N1CCN(C(=O)CCc2ccc(S(=O)(=O)NCC(C)C)cc2)CC1 | ? | 0 | 0 | 0 | 23µM | -
Cc1ccc2[nH]c3c(c2c1)CCN1C(=O)OC(C)(C)C31C (stereo not given) | 0 | 0 | 0 | 0 | 0 | 0
Cc1ccc(C)c(S(=O)(=O)NCCCc2ccccc2)c1 | 0 | 0 | -57 | 0 | 0 | 0
Cc1ccccc1C1CC(=O)Oc2cc(O)ccc21 (stereo not given) | 0 | 0 | 0 | 0 | 0 | 0
COc1ccc(-c2ccc3c(c2)S(=O)(=O)c2cccc(C(=O)NC4CCCCC4)c2C3=O)cc1OC | 15µM | 0 | 0 | 0 | 23µM | 0
O=C(CONS(=O)(=O)c1ccc(Cl)cc1)NCCNc1ncc(C(F)(F)F)cc1Cl | 0 | ? | -54.9 | ? | ? | ?
CCOc1cc(CNCCSc2nnnn2C)cc(Br)c1OCc1ccccc1F | 16µM | ? | -65 | ? | 13µM | 0
CCOC(=O)c1cnc2c(ccc3ccccc32)c1NCCN(C)C | ? | 0 | -58.1 | 0 | ? | 0
NC(N)=Nc1ccc(C=C2C=Cc3ccccc32)cc1 | 9.2µM | 0 | -68 | ? | 9.2µM | -
O=C(c1cc(-c2cccc(O)c2)on1)N1CCN(C(c2ccccc2)c2ccccc2)CC1 | 21µM | ? | -53 | ? | 13µM | 0
Cc1ccc(/C=C/C(=O)N(Cc2cccs2)C2CCS(=O)(=O)C2)cc1 (stereo not given) | ? | 0 | 0 | 0 | 21µM | 0
Cc1ccc(NC(=S)NNC(=O)CSc2nc3ccccc3c(=O)n2-c2ccc(C)cc2)cc1 | 0 | 0 | 0 | 0 | 16.4µM | 0
CCSc1nn(CC(=O)Nc2ccc(C(=O)OC)cc2)c(N)c1S(=O)(=O)c1ccc(C)cc1 | 16.4µM | - | - | - | 20.6µM | -
CCOC(=O)c1c(CC(C)C)csc1NC(=O)COC(=O)c1cnc(C)cn1 | 0 | 0 | 0 | 0 | 0 | -
CC[n+]1c(/C=C/c2cc([N+](=O)[O-])ccc2O)ccc2ccccc21 | ? | 0 | 0 | 0 | 23µM | 0
COc1ccc(CNC(=O)c2cccn2-c2nnc(N3CCCCC3)s2)c(OC)c1 | ? | - | - | - | 23µM | -
COc1nc(OC)nc(N2CCC(NC(=O)C(Cc3cccc(OC)c3OC)NC(C)=O)CC2)n1 (stereo not given) | 0 | 0 | 0 | 0 | 0 | 0
CC(=O)N1CCCc2cc(S(=O)(=O)N3CCCC(C(=O)Nc4ccc(F)cc4F)C3)ccc21 (stereo not given) | ? | - | - | - | 21µM | -
CCCCNC(=O)C1c2ccccc2OCC(=O)N1CCc1ccccc1 (stereo not given) | 0 | 0 | 0 | 0 | ? | -
